Test results taken from the supplement of paper PMC10849652.
About 7,900 targets were measured; listed, in parts, are those with a hit and a random draw of the rest. About 0.6% of all pairs of compound and target were hits.

Compound: c1cn2cc(-c3ccc4cn[nH]c4c3)nc(Nc3ccc(N4CCOCC4)cc3)c2n1 [entospletinib]
Test: log2 fold change, soluble protein after heating vs DMSO (PISA); higher = thermal stabilisation; K562 cells, 10 uM, 30 min; active = over 0.2 and 3.5 SD of the protein, either way, in both replicates (recomputed)
Method in brief: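 K562 cells at 2×10^6 cells/mL were treated for 30 min with 10 μM compound, and aliquots were heated for 3 min over 48°C-58°C before pooling. Extraction used PBS with 0.5% NP-40 at 4°C, and soluble protein was the supernatant after 21,000xg for 90 min, measured by TMTpro 16plex LC-MS/MS with channel sums equalised. Thermal stability values, relative to control samples and from duplicates, are log2 fold changes.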

UniProt Q9UEY8, sequence (Q9UEY8 whole entry, looked up): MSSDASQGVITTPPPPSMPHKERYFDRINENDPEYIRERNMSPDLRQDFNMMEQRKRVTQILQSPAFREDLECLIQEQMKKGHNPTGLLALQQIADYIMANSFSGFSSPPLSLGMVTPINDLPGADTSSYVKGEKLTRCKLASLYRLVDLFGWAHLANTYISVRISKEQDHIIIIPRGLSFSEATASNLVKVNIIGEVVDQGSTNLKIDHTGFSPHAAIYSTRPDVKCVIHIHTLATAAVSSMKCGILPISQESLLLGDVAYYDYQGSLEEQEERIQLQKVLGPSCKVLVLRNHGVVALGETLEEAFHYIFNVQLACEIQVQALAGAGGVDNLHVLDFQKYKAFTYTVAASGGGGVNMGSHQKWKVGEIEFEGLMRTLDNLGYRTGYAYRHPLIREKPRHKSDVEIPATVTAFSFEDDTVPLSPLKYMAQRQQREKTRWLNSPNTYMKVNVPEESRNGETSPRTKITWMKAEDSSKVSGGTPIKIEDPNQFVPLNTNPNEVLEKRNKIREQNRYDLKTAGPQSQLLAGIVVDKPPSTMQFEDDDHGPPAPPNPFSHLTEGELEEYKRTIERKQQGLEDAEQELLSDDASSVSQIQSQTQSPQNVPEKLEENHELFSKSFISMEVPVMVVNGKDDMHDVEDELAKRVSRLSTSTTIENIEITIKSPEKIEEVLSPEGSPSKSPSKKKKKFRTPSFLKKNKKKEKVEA
UniProt P24666, sequence (P24666 whole entry, looked up): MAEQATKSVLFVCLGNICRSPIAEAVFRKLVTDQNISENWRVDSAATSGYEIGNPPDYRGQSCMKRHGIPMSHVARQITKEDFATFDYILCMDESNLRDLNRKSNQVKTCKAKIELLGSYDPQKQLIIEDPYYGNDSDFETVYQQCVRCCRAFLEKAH
UniProt P98171, sequence (P98171 whole entry, looked up): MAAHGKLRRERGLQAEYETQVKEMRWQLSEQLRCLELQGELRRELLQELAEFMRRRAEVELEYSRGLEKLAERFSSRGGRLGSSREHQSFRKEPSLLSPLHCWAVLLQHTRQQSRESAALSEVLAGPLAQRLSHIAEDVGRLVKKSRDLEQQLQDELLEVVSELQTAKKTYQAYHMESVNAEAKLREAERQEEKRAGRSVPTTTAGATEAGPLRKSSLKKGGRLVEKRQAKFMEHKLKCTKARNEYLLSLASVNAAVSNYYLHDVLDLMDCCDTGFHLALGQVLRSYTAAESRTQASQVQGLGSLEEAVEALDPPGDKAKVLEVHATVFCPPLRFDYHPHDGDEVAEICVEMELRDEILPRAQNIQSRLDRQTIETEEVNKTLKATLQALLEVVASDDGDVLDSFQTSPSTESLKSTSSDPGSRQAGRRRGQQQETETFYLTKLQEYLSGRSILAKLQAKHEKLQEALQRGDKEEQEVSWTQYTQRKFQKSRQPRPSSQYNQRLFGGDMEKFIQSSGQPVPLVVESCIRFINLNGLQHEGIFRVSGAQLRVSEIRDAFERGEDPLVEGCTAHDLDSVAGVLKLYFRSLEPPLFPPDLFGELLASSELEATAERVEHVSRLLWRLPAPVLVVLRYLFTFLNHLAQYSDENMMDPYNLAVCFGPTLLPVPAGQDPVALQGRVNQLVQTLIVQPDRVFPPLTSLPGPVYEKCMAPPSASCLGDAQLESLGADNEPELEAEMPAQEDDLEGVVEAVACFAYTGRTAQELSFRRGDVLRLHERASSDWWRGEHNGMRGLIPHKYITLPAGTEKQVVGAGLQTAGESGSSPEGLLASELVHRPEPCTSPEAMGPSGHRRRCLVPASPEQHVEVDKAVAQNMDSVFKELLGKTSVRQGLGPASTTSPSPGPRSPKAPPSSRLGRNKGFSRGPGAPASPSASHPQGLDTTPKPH
UniProt Q9Y587, sequence (Q9Y587 whole entry, looked up): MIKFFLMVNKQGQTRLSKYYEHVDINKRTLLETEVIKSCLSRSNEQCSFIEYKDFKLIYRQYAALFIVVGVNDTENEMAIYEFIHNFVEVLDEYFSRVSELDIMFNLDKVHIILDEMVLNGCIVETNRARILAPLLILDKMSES
UniProt P10398, sequence (P10398 whole entry, looked up): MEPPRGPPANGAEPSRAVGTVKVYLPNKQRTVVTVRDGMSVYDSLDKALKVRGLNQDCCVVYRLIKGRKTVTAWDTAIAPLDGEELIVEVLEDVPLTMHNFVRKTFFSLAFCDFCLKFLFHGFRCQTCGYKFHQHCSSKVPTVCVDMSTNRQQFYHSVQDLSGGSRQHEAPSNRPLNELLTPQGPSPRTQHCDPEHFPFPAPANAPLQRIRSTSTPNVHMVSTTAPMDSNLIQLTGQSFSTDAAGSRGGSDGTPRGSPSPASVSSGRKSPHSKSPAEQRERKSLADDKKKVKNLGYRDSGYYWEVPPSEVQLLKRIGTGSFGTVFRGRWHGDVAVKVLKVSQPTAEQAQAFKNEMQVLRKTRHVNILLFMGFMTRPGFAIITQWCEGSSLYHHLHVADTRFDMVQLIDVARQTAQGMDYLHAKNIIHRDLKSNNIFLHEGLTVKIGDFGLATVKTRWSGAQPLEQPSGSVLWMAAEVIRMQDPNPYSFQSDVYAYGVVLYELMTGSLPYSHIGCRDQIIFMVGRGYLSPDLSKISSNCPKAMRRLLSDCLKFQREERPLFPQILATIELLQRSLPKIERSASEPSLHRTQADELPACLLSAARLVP
UniProt Q86WA6, sequence (Q86WA6 whole entry, looked up): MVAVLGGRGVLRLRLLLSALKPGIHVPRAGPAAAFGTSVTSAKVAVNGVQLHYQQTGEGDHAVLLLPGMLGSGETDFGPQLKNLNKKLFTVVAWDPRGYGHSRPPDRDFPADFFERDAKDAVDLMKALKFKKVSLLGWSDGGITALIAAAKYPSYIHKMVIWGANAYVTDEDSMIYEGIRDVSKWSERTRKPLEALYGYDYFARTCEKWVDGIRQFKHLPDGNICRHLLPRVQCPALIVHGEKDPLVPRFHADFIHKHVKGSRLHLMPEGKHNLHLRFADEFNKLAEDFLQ
UniProt P30837, sequence (P30837 whole entry, looked up): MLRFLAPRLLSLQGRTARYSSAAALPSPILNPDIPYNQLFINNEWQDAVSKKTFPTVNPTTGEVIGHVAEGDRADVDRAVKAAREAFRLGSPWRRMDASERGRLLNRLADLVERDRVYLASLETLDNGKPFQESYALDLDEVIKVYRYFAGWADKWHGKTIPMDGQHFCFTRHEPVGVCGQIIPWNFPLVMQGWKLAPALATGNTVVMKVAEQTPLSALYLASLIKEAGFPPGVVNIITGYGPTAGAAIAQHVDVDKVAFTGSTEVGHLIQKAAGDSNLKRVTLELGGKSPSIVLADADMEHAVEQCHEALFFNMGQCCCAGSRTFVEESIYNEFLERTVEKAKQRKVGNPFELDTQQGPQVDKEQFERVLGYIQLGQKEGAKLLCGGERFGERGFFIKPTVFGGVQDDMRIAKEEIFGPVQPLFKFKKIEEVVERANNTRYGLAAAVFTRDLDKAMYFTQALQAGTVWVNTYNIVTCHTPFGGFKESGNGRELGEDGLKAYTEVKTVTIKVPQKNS
UniProt P35612, sequence (P35612 whole entry, looked up): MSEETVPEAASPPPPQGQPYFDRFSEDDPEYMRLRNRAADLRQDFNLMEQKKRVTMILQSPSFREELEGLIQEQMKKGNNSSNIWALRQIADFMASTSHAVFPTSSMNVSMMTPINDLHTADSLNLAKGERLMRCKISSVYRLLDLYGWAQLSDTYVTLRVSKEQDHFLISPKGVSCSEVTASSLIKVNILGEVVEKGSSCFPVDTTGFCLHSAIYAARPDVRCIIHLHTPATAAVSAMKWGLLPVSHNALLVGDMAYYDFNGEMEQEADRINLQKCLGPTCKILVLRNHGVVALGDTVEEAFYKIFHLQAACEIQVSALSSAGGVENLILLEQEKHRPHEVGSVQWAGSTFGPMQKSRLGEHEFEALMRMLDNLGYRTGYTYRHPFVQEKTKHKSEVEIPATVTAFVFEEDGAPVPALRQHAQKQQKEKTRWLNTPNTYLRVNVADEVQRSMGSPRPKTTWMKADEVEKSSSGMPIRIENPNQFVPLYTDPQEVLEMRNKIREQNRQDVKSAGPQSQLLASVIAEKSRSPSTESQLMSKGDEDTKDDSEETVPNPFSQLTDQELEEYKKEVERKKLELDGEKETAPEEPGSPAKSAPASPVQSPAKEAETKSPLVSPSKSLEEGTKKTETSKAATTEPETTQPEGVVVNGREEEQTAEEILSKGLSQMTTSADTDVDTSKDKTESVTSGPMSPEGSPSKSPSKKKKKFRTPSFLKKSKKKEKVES
UniProt Q14CW9, sequence (Q14CW9 whole entry, looked up): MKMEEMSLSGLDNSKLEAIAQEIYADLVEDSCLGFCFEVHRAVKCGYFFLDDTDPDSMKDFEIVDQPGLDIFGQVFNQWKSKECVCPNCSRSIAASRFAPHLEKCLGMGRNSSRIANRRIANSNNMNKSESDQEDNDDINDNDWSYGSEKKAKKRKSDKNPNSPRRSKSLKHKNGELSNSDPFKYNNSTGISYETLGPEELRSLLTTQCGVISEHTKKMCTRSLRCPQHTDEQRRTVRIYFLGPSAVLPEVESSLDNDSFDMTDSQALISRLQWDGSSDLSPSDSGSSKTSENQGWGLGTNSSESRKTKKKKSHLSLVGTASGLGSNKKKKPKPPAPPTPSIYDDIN
UniProt Q9Y679, sequence (Q9Y679 whole entry, looked up): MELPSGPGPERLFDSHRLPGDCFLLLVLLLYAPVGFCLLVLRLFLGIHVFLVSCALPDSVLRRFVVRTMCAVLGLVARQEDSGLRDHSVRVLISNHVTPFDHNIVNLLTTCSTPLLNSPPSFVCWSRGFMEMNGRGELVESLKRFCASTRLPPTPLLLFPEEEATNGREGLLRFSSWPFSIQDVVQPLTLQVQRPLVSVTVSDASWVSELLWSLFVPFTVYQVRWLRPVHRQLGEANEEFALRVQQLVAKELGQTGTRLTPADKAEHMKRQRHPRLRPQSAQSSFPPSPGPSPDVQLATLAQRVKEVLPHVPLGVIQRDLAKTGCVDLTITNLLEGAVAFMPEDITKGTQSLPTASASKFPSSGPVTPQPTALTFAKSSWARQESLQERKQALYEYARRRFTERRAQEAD
UniProt O00244, sequence (O00244 whole entry, looked up): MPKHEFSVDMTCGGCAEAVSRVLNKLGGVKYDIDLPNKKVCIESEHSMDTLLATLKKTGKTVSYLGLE

How did the log2 fold change turn out when ANK2 (UniProt Q01484) was run?
The log2 fold change was 0.016 (inactive).

For AP4S1 (UniProt Q9Y587), which log2 fold change is on record?
The log2 fold change was 0.039 (inactive).

ANKRD29 (UniProt Q8N6D5) was tested. Which log2 fold change did it give?
Its log2 fold change is -0.152 (inactive).

AFDN isoform 1 (UniProt P55196) was tested. Which log2 fold change did it give?
The log2 fold change was -0.028 (inactive).

With ACP1 isoform 2 (UniProt P24666) as the target, how does the log2 fold change read?
Its log2 fold change is 0.052 (inactive).

Which log2 fold change does the source give for ALDH1B1 (UniProt P30837) here?
The log2 fold change was -0.018 (inactive).

For ALDH18A1 (UniProt P54886), which log2 fold change is on record?
Its log2 fold change is -0.246 (inactive).

Which log2 fold change does the source give for ARHGAP4 isoform 2 (UniProt P98171) here?
Its log2 fold change is 0.003 (inactive).

How did the log2 fold change turn out when ARFGAP2 (UniProt Q8N6H7) was run?
The log2 fold change was 0.007 (inactive).

With BTBD6 (UniProt Q96KE9) as the target, how does the log2 fold change read?
The log2 fold change was 0.056 (inactive).

With ATP9B (UniProt O43861) as the target, how does the log2 fold change read?
Its log2 fold change is -0.134 (inactive).

Which log2 fold change does the source give for ATXN3 isoform 1 (UniProt P54252) here?
Its log2 fold change is 0.058 (inactive).

For APPL1 (UniProt Q9UKG1), which log2 fold change is on record?
The log2 fold change was 0.027 (inactive).

How did the log2 fold change turn out when ATP6V0A1 isoform 3 (UniProt Q93050) was run?
Its log2 fold change is 0.079 (inactive).

Which log2 fold change does the source give for ADD3 (UniProt Q9UEY8) here?
The log2 fold change was 0.046 (inactive).

For ADD2 (UniProt P35612), which log2 fold change is on record?
The log2 fold change was -0.008 (inactive).

With BCLAF1 (UniProt Q9NYF8) as the target, how does the log2 fold change read?
The log2 fold change was 0.075 (inactive).

For BUB1B isoform 3 (UniProt O60566), which log2 fold change is on record?
The log2 fold change was -0.016 (inactive).

BRD4 (UniProt O60885) was tested. Which log2 fold change did it give?
Its log2 fold change is 0.065 (inactive).

How did the log2 fold change turn out when ATP12A isoform 2 (UniProt P54707) was run?
The log2 fold change was -0.003 (inactive).

How did the log2 fold change turn out when AUP1 (UniProt Q9Y679) was run?
The log2 fold change was -0.025 (inactive).

BCCIP (UniProt Q9P287) was tested. Which log2 fold change did it give?
The log2 fold change was -0.036 (inactive).

With ARMC8 (UniProt Q8IUR7) as the target, how does the log2 fold change read?
Its log2 fold change is -0.011 (inactive).

With BPHL (UniProt Q86WA6) as the target, how does the log2 fold change read?
The log2 fold change was -0.01 (inactive).

How did the log2 fold change turn out when ACO2 (UniProt Q99798) was run?
The log2 fold change was -0.008 (inactive).

For ADD3 isoform 2 (UniProt Q9UEY8), which log2 fold change is on record?
The log2 fold change was -0.066 (inactive).

For ACVR1 (UniProt Q04771), which log2 fold change is on record?
Its log2 fold change is -0.053 (inactive).

With ARAF (UniProt P10398) as the target, how does the log2 fold change read?
The log2 fold change was -0.003 (inactive).

Which log2 fold change does the source give for BRAP (UniProt Q7Z569) here?
Its log2 fold change is 0.002 (inactive).

How did the log2 fold change turn out when ATOX1 (UniProt O00244) was run?
Its log2 fold change is -0.005 (inactive).

Which log2 fold change does the source give for ACP1 (UniProt P24666) here?
Its log2 fold change is 0.102 (inactive).

How did the log2 fold change turn out when ASH2L (UniProt Q9UBL3) was run?
Its log2 fold change is -0.02 (inactive).

How did the log2 fold change turn out when ATXN7L3 isoform 2 (UniProt Q14CW9) was run?
The log2 fold change was 0.494 (inactive).

How did the log2 fold change turn out when AKR1C2 (UniProt P52895) was run?
The log2 fold change was 0.071 (inactive).

How did the log2 fold change turn out when ARFIP1 (UniProt P53367) was run?
Its log2 fold change is -0.109 (inactive).

With BTAF1 (UniProt O14981) as the target, how does the log2 fold change read?
The log2 fold change was -0.005 (inactive).

BRD3 (UniProt Q15059) was tested. Which log2 fold change did it give?
Its log2 fold change is 0.033 (inactive).

For ATP1A4 (UniProt Q13733), which log2 fold change is on record?
The log2 fold change was -0.065 (inactive).

For ATR (UniProt Q13535), which log2 fold change is on record?
The log2 fold change was -0.021 (inactive).
